Assay results published in PubChem BioAssay (NCATS).
Inconclusive results are not listed. A call without a number means that no potency is given here. Activity calls are given as the source filed them. Calls come from the whole dose curve; as a rule, active = well fitted curve in the direction sought with a large enough effect; inconclusive = small, poorly fitted or top-dose-only effect, or another doubt; inactive = no such curve, though single readings can be large; an effect the other way counts as inactive or inconclusive.

Experiment: qHTS for differential inhibitors of proliferation of Plasmodium falciparum line GB4 (AID 1816);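 note: parasite growth measured after 72 h incubation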
Details: Potency: Plasmodium falciparum GB4 proliferation inhibition; series mostly up to 28.7 µM
Potency is the fitted concentration of half-maximal effect.

Structure (SMILES) | Potency
CCC(C)N(C)C(=O)c1cc2ccccc2c(-c2ccccc2Cl)n1 (stereo not given) | 12.6 µM (active)
N[C@@H]1CONC1=O | inactive
NS(=O)(=O)c1cc2c(cc1Cl)NC=NS2(=O)=O | inactive
CCCCNc1cc(C(=O)O)cc(S(N)(=O)=O)c1Oc1ccccc1 | inactive
CC(=O)Oc1ccccc1C(=O)O | inactive
CCOC(=O)C1=C[C@]2(CC)CCCN3CCc4c(n1c1ccccc41)[C@@H]32 | 7.94 µM (active)
Nc1ccc(S(=O)(=O)Nc2ccnn2-c2ccccc2)cc1 | inactive
Cc1[nH]c(=O)c(C#N)cc1-c1ccncc1 | inactive
NCCCC(N)(C(=O)O)C(F)F (stereo not given) | inactive
NC[C@H](O)c1ccc(O)c(O)c1 | inactive
Cc1oncc1C(=O)Nc1ccc(C(F)(F)F)cc1 | inactive
CCN(CC)CCCC(C)Nc1ccnc2cc(Cl)ccc12 (stereo not given) | 1.78 µM (active)
Nc1nc2ccc(OC(F)(F)F)cc2s1 | inactive
N=c1nc(N2CCCCC2)cc(N)n1O | inactive
O=C1CCC(N2C(=O)c3ccccc3C2=O)C(=O)N1 (stereo not given) | inactive

Experiment: qHTS for differential inhibitors of proliferation of Plasmodium falciparum line 3D7 (AID 1876)
Details: P. falciparum 3D7 proliferation inhibition; series mostly up to 28.7 µM

Structure (SMILES) | Potency
N[C@@H]1CONC1=O | inactive
Clc1cccc(Cl)c1NC1=NCCN1 | inactive
NS(=O)(=O)c1cc2c(cc1Cl)NC=NS2(=O)=O | inactive
CCCCNc1cc(C(=O)O)cc(S(N)(=O)=O)c1Oc1ccccc1 | inactive
CC(=O)Oc1ccccc1C(=O)O | inactive
Nc1ccc(S(=O)(=O)Nc2ccnn2-c2ccccc2)cc1 | inactive
Cc1[nH]c(=O)c(C#N)cc1-c1ccncc1 | inactive
NCCCC(N)(C(=O)O)C(F)F (stereo not given) | inactive
NC[C@H](O)c1ccc(O)c(O)c1 | inactive
CCN(CC)CCCC(C)Nc1ccnc2cc(Cl)ccc12 (stereo not given) | 0.112 µM (active)
Cn1cnc([N+](=O)[O-])c1Sc1ncnc2nc[nH]c12 | 12.6 µM (active)
Nc1nc2ccc(OC(F)(F)F)cc2s1 | inactive
Cc1cnc(NC(=O)C2=C(O)c3ccccc3S(=O)(=O)N2C)s1 | inactive
N=c1nc(N2CCCCC2)cc(N)n1O | inactive
O=C1CCC(N2C(=O)c3ccccc3C2=O)C(=O)N1 (stereo not given) | inactive

Experiment: qHTS for differential inhibitors of proliferation of Plasmodium falciparum line D10 (AID 1877);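 note: parasites grown with compound for 72 h before DNA staining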
Details: series mostly up to 28.7 µM

Structure (SMILES) | Potency
CCC(C)N(C)C(=O)c1cc2ccccc2c(-c2ccccc2Cl)n1 (stereo not given) | 11.2 µM (active)
N[C@@H]1CONC1=O | inactive
Cc1ccc(N(CC2=NCCN2)c2cccc(O)c2)cc1 | inactive
Clc1cccc(Cl)c1NC1=NCCN1 | inactive
NS(=O)(=O)c1cc2c(cc1Cl)NC=NS2(=O)=O | inactive
CCCCNc1cc(C(=O)O)cc(S(N)(=O)=O)c1Oc1ccccc1 | inactive
CC(=O)Oc1ccccc1C(=O)O | inactive
Nc1ccc(S(=O)(=O)Nc2ccnn2-c2ccccc2)cc1 | inactive
Cc1[nH]c(=O)c(C#N)cc1-c1ccncc1 | inactive
NCCCC(N)(C(=O)O)C(F)F (stereo not given) | inactive
NC[C@H](O)c1ccc(O)c(O)c1 | inactive
Cc1oncc1C(=O)Nc1ccc(C(F)(F)F)cc1 | inactive
CCN(CC)CCCC(C)Nc1ccnc2cc(Cl)ccc12 (stereo not given) | 0.316 µM (active)
NNCCc1ccccc1 | inactive
Nc1nc2ccc(OC(F)(F)F)cc2s1 | inactive
Cc1cnc(NC(=O)C2=C(O)c3ccccc3S(=O)(=O)N2C)s1 | inactive
N=c1nc(N2CCCCC2)cc(N)n1O | inactive
O=C1CCC(N2C(=O)c3ccccc3C2=O)C(=O)N1 (stereo not given) | inactive

Experiment: qHTS for differential inhibitors of proliferation of Plasmodium falciparum line Dd2 (AID 1882); note: nearly all actives have a fitted effect of over 65% in size
Details: Potency: Plasmodium falciparum Dd2 proliferation inhibition; series mostly up to 28.7 µM
Summary of the method: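 Dd2-infected erythrocytes (0.3% parasitemia, 2.5% hematocrit final) incubated with compound 72 h at 37 C, 5% CO2; lysed with saponin/Triton buffer containing SYBR Green I, incubated overnight in the dark, then read by fluorescence (485/535 nm). Normalized to 0.29 uM artemisinin and DMSO.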

Structure (SMILES) | Potency
CCC(C)N(C)C(=O)c1cc2ccccc2c(-c2ccccc2Cl)n1 (stereo not given) | inactive
N[C@@H]1CONC1=O | inactive
Cc1ccc(N(CC2=NCCN2)c2cccc(O)c2)cc1 | inactive
NCCc1ccc(O)c(O)c1 | inactive
Clc1cccc(Cl)c1NC1=NCCN1 | inactive
NS(=O)(=O)c1cc2c(cc1Cl)NC=NS2(=O)=O | inactive
CCCCNc1cc(C(=O)O)cc(S(N)(=O)=O)c1Oc1ccccc1 | inactive
CC(=O)Oc1ccccc1C(=O)O | inactive
Nc1ccc(S(=O)(=O)Nc2ccnn2-c2ccccc2)cc1 | inactive
Cc1[nH]c(=O)c(C#N)cc1-c1ccncc1 | inactive
NCCCC(N)(C(=O)O)C(F)F (stereo not given) | inactive
NC[C@H](O)c1ccc(O)c(O)c1 | inactive
Cc1oncc1C(=O)Nc1ccc(C(F)(F)F)cc1 | inactive
CCN(CC)CCCC(C)Nc1ccnc2cc(Cl)ccc12 (stereo not given) | 10 µM (active)
NNCCc1ccccc1 | inactive
Cc1cnc(NC(=O)C2=C(O)c3ccccc3S(=O)(=O)N2C)s1 | inactive
N=c1nc(N2CCCCC2)cc(N)n1O | inactive
O=C1CCC(N2C(=O)c3ccccc3C2=O)C(=O)N1 (stereo not given) | inactive

Experiment: qHTS for differential inhibitors of proliferation of Plasmodium falciparum line W2 (AID 1883);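 note: parasites grown with compound for 72 h before lysis and staining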
Details: Potency: Plasmodium falciparum W2 proliferation inhibition; series mostly up to 28.7 µM

Structure (SMILES) | Potency
CCC(C)N(C)C(=O)c1cc2ccccc2c(-c2ccccc2Cl)n1 (stereo not given) | 7.94 µM (active)
Cc1ccc(N(CC2=NCCN2)c2cccc(O)c2)cc1 | 11.2 µM (active)
NCCc1ccc(O)c(O)c1 | 10 µM (active)
CCCCNc1cc(C(=O)O)cc(S(N)(=O)=O)c1Oc1ccccc1 | inactive
CC(=O)Oc1ccccc1C(=O)O | inactive
CCOC(=O)C1=C[C@]2(CC)CCCN3CCc4c(n1c1ccccc41)[C@@H]32 | 14.1 µM (active)
Nc1ccc(S(=O)(=O)Nc2ccnn2-c2ccccc2)cc1 | inactive
Cc1[nH]c(=O)c(C#N)cc1-c1ccncc1 | inactive
NCCCC(N)(C(=O)O)C(F)F (stereo not given) | inactive
CCN(CC)CCCC(C)Nc1ccnc2cc(Cl)ccc12 (stereo not given) | 2.24 µM (active)
Cn1cnc([N+](=O)[O-])c1Sc1ncnc2nc[nH]c12 | 12.6 µM (active)
Cc1cnc(NC(=O)C2=C(O)c3ccccc3S(=O)(=O)N2C)s1 | 8.91 µM (active)
N=c1nc(N2CCCCC2)cc(N)n1O | inactive
O=C1CCC(N2C(=O)c3ccccc3C2=O)C(=O)N1 (stereo not given) | inactive
